Inconclusive results are not listed. Calls of active or inactive are those of the source. Calls come from the whole dose curve; as a rule, active = well fitted inhibition curve with a large enough effect; inconclusive = small, poorly fitted or top-dose-only effect; inactive = flat fitted curve, though single readings scatter.

In one assay the test system is HACAT. Put plainly: qHTS assay to identify novel small-molecules to repurpose for Merkel cell carcinoma treatment (AID 1296009). Note: nearly all actives have a fitted effect of over 60% in size. To be noted: MCC and control cell lines, CellTiter-Glo viability, 72 h; at 44.8 µM (top of the series) unless noted. An outline of the steps: (§1)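 Dose-response viability screen; 72 hr exposure at 37 degree celsius; CellTiter-Glo added, 10 min room temperature, luminescence read; RLUs scaled between no-cell and DMSO wells.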
In the case of `COc1ccc2cc1Oc1ccc(cc1)C[C@H]1c3c(cc4c(c3Oc3cc5c(cc3OC)CCN(C)[C@@H]5C2)OCO4)CCN1C`, the molecule was called inactive.
The same measure, in the same setting: the result for `C=Cc1c(C)c2cc3[nH]c(cc4nc(cc5nc(cc1[nH]2)C(C)=C5CCC(=O)O)C(CCC(=O)O)=C4C)c(C)c3C=C` reads “inactive”; that for `CN1CCN(C2Cc3ccccc3Sc3ccc(Cl)cc32)CC1` (configuration not stated), “inactive”; that for `CN(C)CCC=C1c2ccccc2CCc2ccccc21`, “inactive”.
`CSc1ccc2c(c1)C(N1CCN(C)CC1)Cc1ccccc1S2` (configuration not stated): the molecule was classed as inactive.
As for `CN1CCCCC1CCN1c2ccccc2Sc2ccc(S(C)=O)cc21` (configuration not stated), the molecule was called inactive.
On the same count and under the same terms, the result for `NC(=O)N/N=C/c1ccc([N+](=O)[O-])o1` reads “inactive”.
In the case of `O=C1Nc2ccc(Cl)cc2[C@@](C#CC2CC2)(C(F)(F)F)O1`, the outcome was inactive.

For the next assay, the system named is HEK293T. The description is as above. To be noted: MCC and control cell lines, CellTiter-Glo viability, 72 h; at 44.8 µM (top of the series) unless noted. An outline of the steps: as §1
With `CN1[C@@H]2CC(OC(=O)[C@H](CO)c3ccccc3)C[C@H]1[C@@H]1O[C@@H]12` (some centres not stated), the molecule was classed as inactive.
The same measure, in the same setting: the result for `O=C1NC(=O)[C@@]2(CCOc3ccc(F)cc32)N1` reads “inactive”; that for `CCN(CC)C(C)CN1c2ccccc2Sc2ccccc21` (configuration not stated), “inactive”; that for `C[C@]12C[C@H](O)[C@H]3[C@@H](CCC4=CC(=O)CC[C@@]43C)[C@@H]1CC[C@@H]2C(=O)CO`, “inactive”.

(Values after PubChem BioAssay (NCATS).)
